Source: PubChem BioAssay AID1159580 (chemical genetic matrix, 2015)
Among all 5,500 compounds or so, about 2,000 (36%) were called active. Another 18% or so got no clear call; they are omitted. Rule as the data show it: active = normalized growth mostly below about 0.91 (no sharp cut-off); inconclusive = no clear call, values can overlap the other calls; inactive = mostly above about 0.92. Some of the results follow.

Test: chemical genetic growth profiling, strain panel (AID 1159580);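 also: tested at 20 µM; growth read once vehicle control cultures reached saturation at 30 °C; 1 = growth at the plate median or of vehicle wells; lower values mean less growth of the strain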
Details: S. cerevisiae deletion strains, growth OD

Measured: normalized growth

NOCC(=O)O
inactive: locus YAL040C, strain CLN3, hits give low values 0.96 | locus YCL061C, strain MRC1 (second series), hits give low values 0.985 | locus YDR363W, strain ESC2, hits give low values 1.01 | locus YER002W, strain NOP16, hits give low values 0.997 | locus YGR229C, strain SMI1, hits give low values 0.979 | locus YJR075W, strain HOC1, hits give low values 1 | locus YNL128W, strain TEP1, hits give low values 0.977 | locus YNL175C, strain NOP13, hits give low values 1.01 | locus YNL197C, strain WHI3, hits give low values 0.993 | locus YNL224C, strain SQS1, hits give low values 1.04 | locus YNL322C, strain KRE1, hits give low values 0.998 | locus YOR083W, strain WHI5 (second series), hits give low values 0.993 | locus YPL055C, strain LGE1, hits give low values 0.999
